From the supplement of paper PMC10338343
± gives the standard deviation.

Tested on: MILI (PIWIL2) piRISC loaded with L1MC piRNA (26 nt)
Assay: pre-steady-state target cleavage rate (min^-1); guide: L1MC piRNA 5'p-UAACUAAAUACUAUGCAAGCUGUAGG; MIWI and MILI are mouse PIWI proteins and EfPiwi is from a freshwater sponge; tags in brackets are library labels; higher = faster piRNA-guided slicing of the target
Conditions: auxiliary factor: 500 nM mouse GTSF1
In short: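 Cleave-'n-Seq: 1 nM active affinity-purified piRISC with one synthetic guide and 0.1 nM transcribed, DNA-blocked target RNA library were mixed, with or without 500 nM GTSF1 partner protein, in HEPES–potassium acetate buffer at 33 °C for 0–8 or 0–960 min. Uncleaved targets were sequenced and normalised to depth and to weakly complementary targets, three trials were pooled, and k3 was capped at 0.0001 min^-1. The pre-steady-state cleavage rate was fitted […].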

Sequence | pre-steady-state target cleavage rate
UCCUGGAUCAGCUACCAUAGUAUUUAGAAA | 0.024 ± 0.0091
UCCUGGAUGAGCUACGAUAGUAUUUAGUUA | 0.00662 ± 0.0035
UCCUGGAUGUGCAAGCAUAGUAUUUAGUAA | 0.0583 ± 0.013
UCCUGGAUGUCCUAGGAUAGUAUUUAGUUA | 0.0104 ± 0.0042
UCCUGGAUGAGCUUGCAUAGUUUUUAGUAA | 0.0181 ± 0.0068
UCCUGGAUGUCCUUGGCAUAGUAUUUAGUUA | 0.566 ± 0.19
UCCUGGUACAGCUUGCAUAGUAUGUAGUUA | 0.03 ± 0.011
UCCUGGAACAGCUUGCAUAGUAUUUUGUAA | 0.0402 ± 0.012
UCCUGGAACAGCUACCAUAGUAUUUAGAAA | 0.0138 ± 0.0052
UCCUGGAUGUCGAACCAUAGUUAAUAGUUA | < 0.0001
UCCUGGAUCAGCUUGCAUAGAUAUUAGUUA | 0.00566 ± 0.0036
UCCUGGAUGUCGAUGCAUAGCAUUUAGUUA | 0.0232 ± 0.0085
UCCUGGUACAGCUUGCAAAGUAUUUACUUA | 0.0515 ± 0.015
UCCUCCUACAGCUUGGUUAGUAUUUACAAA | 0.0445 ± 0.012
UCCUGGAUCUCCUUGCAUAGUAUUUACAAA | 0.0872 ± 0.018
UCCUGGUACAGCUUGCAUAGUAUUUGUUA | 0.0839 ± 0.022
UCCUGGAUGUCGAACGUAUCUAUUUAGGUA | < 0.0001
UCCUGGAUGUGCUUGCAUAGUAUUAUGUUA | 0.0376 ± 0.013
UCCUGCUACAGCUUGCAAUCUAUUUAGUAA | 0.0639 ± 0.022
UCCUGGAACACCUUGCAUAGAAUUUAGUUA | 0.0907 ± 0.036
UCCUGGAUGUCGAACCAUAGUAUUUGAGUUA | < 0.0001
UCCUGGAUGAGCUUGCAAAGUAUUUACUUA | 0.046 ± 0.014
UCCUGGAUGUCCUUGCAUAGUAUUAUGUUA | 0.00972 ± 0.0046
UCCUGGAUGUCCUUGCAUACUAUUUAGUAA | 0.0148 ± 0.0062
